Rab9 promoter act – activators of Rab9 promoter | Potency, µM (top dose mostly 9.22 µM), without a hit: at the highest dose activation, negative = inhibition, hits mostly activators | AID 485297 | actives 2.8% (n = 320,000) | Huh7 Rab9 promoter-luciferase reporter, luminescence, 24 h; also: % of control where 0% means no effect; nearly all actives have a fitted effect of over 60% in size
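Huh7 cells stably carrying a Rab9 promoter-luciferase reporter, 1500 cells per well in OP-MEM I with 10% FBS, treated with compound 24 hours at 37C. Luciferase activity read by luminescence after 10 minutes with Amplite reagent.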
SMN2 splice up – SMN2 splice variant enhancement | HEK293 SMN2-luciferase splicing reporter, luminescence, 30-36 h | Potency, µM (doses to about 46.1 µM), without a hit: at the top dose activity change, positive = activation, actives largely listed as activators | actives 2.8% (n = 210,000); also: % of control where 0% means no effect; nearly all actives have a fitted effect of over 55% in size
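HEK293 cells carry an SMN2 minigene-luciferase reporter in which exon 7 inclusion puts luciferase in frame. Cells were seeded at 2000 cells/well, attached for 10-12 hours, then exposed to compounds for 30-36 hours at 37C before ONE-Glo luminescence.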
Luc counter – blocks Kinase-Glo luciferase, a counter-screen artifact. Q27757. Kinase-Glo luciferase, ATP luminescence, 8 min. Potency, µM (doses to about 38.3 µM), inactives show at the highest dose activity change, negative = inhibition, actives largely listed as inhibitors. actives 0.28% (n = 200,000). AID 1379; also: % is scaled to controls: 0 for no effect and ±100 for the full control effect; nearly all actives have a fitted effect of over 60% in size
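Recombinant Kinase-Glo luciferase, 10 uM ATP (linear range), luciferin; imidazole pH 7.2 / KCl / MgCl2 / Tween / BSA buffer; 8 min RT; luminescence.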
FLuc counter – firefly luciferase modulation, counter-screen for miR-21 project | P08659 | purified FLuc, Km substrates, luminescence inhibition | Potency, µM (titrated, usually from 57.5 µM), for the others: at the top dose activity change, negative = inhibition, actives largely listed as inhibitors | actives 6.9% (n = 360,000);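 also: plate controls were vehicle for no effect and reference inhibitor for full effect; nearly all actives have a fitted effect of over 55% in size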
Target sequence (P08659 whole entry, looked up): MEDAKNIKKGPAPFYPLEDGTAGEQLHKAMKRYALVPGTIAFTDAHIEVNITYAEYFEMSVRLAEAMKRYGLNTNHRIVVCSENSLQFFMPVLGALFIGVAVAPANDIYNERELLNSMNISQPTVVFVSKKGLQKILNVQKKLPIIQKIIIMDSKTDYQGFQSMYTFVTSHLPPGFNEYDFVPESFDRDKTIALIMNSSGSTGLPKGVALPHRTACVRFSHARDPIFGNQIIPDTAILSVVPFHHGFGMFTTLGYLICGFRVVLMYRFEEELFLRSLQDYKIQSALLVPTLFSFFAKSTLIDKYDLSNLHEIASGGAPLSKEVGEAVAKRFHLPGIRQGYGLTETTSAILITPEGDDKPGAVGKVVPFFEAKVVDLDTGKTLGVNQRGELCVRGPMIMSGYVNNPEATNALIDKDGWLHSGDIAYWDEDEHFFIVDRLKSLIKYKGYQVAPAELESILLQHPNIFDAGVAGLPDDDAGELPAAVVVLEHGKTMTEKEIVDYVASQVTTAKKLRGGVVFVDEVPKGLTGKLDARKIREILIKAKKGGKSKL
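Biochemical qHTS of compounds, final roughly 60 µM downward over six points, against 10 nM purified firefly luciferase using Km concentrations of substrates (10 uM D-luciferin, 10 uM ATP) in Tris acetate pH 7.5 buffer; luminescence output.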
ELG1 genotoxic – inducers of genotoxicity in HEK293T ELG1-luciferase cells; Potency, µM (doses to about 46 µM), without a hit: at the highest dose activity change, positive = activation, most hits filed as activators; AID 504466; actives 1.3% (n = 330,000); HEK293T ELG1-luciferase reporter, luminescence, 16 h; also: % of control where 0% means no effect; nearly all actives have a fitted effect of over 60% in size
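Genotoxic stress is detected as increased luminescence from luciferase-tagged ELG1 in HEK293T cells, measured with ONE-Glo after a 16 hr treatment at 37 °C.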
NPC1 prom act – NPC1 promoter activation; Huh7 NPC1 promoter luciferase reporter, 24 h; Potency, µM (doses to about 9.22 µM), inactives show top-dose activation, actives largely listed as activators; actives 2.4% (n = 320,000); also: % of control where 0% means no effect; nearly all actives have a fitted effect of over 60% in size
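Quantitative HTS used a cell-based reporter: Huh7 cells stably bearing the NPC1 promoter upstream of luciferase were treated with compounds for 24 h, and promoter activation was read as luminescence.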
Starred values were filed as active, the others as inactive; u = inconclusive; x = not tested or not shown; [ ] = another dose, or the depositor's remark. A selection: hits, their analogues and other compounds. The true share with any hit is near 7.5%. Calls follow the shape of the dose curve; as a rule, active = well fitted curve in the direction sought with a large enough effect; inconclusive = small, poorly fitted or top-dose-only effect, or another doubt; inactive = no such curve, though single readings can be large; an effect the other way counts as inactive or inconclusive. Potency is read from the fitted curve at half-maximal effect.

SMILES | Rab9 promoter act | SMN2 splice up | Luc counter | FLuc counter | ELG1 genotoxic | NPC1 prom act
O=C(NCc1ccc2c(c1)OCO2)Nc1ccc(Cl)cc1 | 25% | x | x | 4% | u | 26%
O=C(C1CC(c2ccc(F)cc2)=NO1)N1CCCCC1 (stereo unspecified) | u | 28µM* | -3% | 15µM* | u | 3.2µM*
COc1cc2cc(C(=O)Nc3ccc4c(c3)OCCO4)[nH]c2cc1OC | 15% | x | x | 12µM* | u | 29%
CCCCN1C(=O)/C(=C/C=C2/CC(C)(C)CN2C)SC1=S | u | 16% | 0% | 9.5µM* | u | 28%
CCOc1ccc(CN(C)C(=O)CN2C(=O)NC(c3ccccc3)(c3ccccc3)C2=O)cc1 | 7% | x | x | x | -2% | -1%
CS(=O)(=O)N1N=C(c2ccc(Br)cc2)CC1c1cccs1 (stereo unspecified) | u | 29% | -8% | 15µM* | u | u
CCOc1ccc(-c2noc(CCC(=O)NC3CCCCC3)n2)cc1OC | 1% | x | x | 1% | 1% | -1%
COc1ccccc1Oc1ncnc2c1cnn2-c1ccccc1 | 4µM* | 13µM* | 1% | 12µM* | u | u
CCC(CC)C(=O)Nc1ccc(OCc2cc(=O)n3ccc(C)cc3n2)cc1 | x | x | x | -2% | x | x
OCC#CCSc1nnc(-c2ccc(Br)cc2)o1 | -4% | -10% | 1% | u | 21µM* | 10%
COc1cccc(C(=O)Nc2ccc(C(=O)c3ccccc3)cc2)c1 | -3% | x | x | u | 8% | 7%
c1ccc(Cc2nc3ccccc3o2)cc1 | 7% | -3% | -9% | 19µM* | 15% | 1%
O=C(/C=C/c1ccc2ccccc2c1)c1ccoc1 | u | -5% | -1% | 0.54µM* | 6% | u
CC(C)C(NC(=O)c1ccc2c(c1)OCCO2)c1nc2ccccc2[nH]1 (stereo unspecified) | -7% | x | x | -1% | u | -9%
Cc1ccc2ncc(S(=O)(=O)c3ccccc3)c(N3CCCCC3C)c2c1 (stereo unspecified) | -1% | -8% | x | 2% | -1% | -1%
Cc1cccc(NC(c2cccc(Cl)c2)c2ccc3cccnc3c2O)n1 (stereo unspecified) | x | -32% | x | 3% | x | x
Cc1ccc(/C=C/C(=O)Nc2ccc(S(=O)(=O)Nc3onc(C)c3C)cc2)cc1 | 1% | x | x | 15µM* | 5% | 1%
COc1ccc(NS(=O)(=O)c2cc(NC(=O)COc3ccc(OC)cc3)ccc2N2CCOCC2)cc1 | x | x | x | x | -1% | x
COc1cccc(/C=N/NC(=O)c2ccoc2C)c1 | 1.6µM* | x | x | 11µM* | u | 2.5µM*
Cc1ccc(Nc2nc(COC(=O)COc3ccc(C=O)cc3)cs2)cc1 | u | 35µM* | -1% | 2.7µM* | u | u
CS(=O)(=O)c1cccc(NC(=O)c2ccc(Cl)c(Cl)c2)c1 | 23% | x | 0% | 19µM* | 1% | 2%
Cc1ccc(OCC(=O)NC(=S)Nc2ccccn2)c(Br)c1 | 2.8µM* | x | x | 0.19µM* | 0.13µM* | 1.6µM*
NC(=O)C1CCN(c2nc(-c3ccccc3Cl)cs2)CC1 | x | x | x | -11% | x | x
Cc1cc(C(=O)CSc2nc(N)cc(N)n2)c(C)n1C1CC1 | -4% | -14% | 10% | -4% | -12% | -2%
COc1ccc2[nH]c3c(NCCCOC(C)C)ncnc3c2c1 | 0.79µM* | x | x | 6µM* | u | 1.8µM*
SMILES | Rab9 promoter act | SMN2 splice up | Luc counter | FLuc counter | ELG1 genotoxic | NPC1 prom act
COc1ccc(NC(=O)CSc2nc3ccccc3nc2N2CCC(C)CC2)cc1 | x | -1% | x | 2% | x | x
CCOC(=O)CSc1nc2ccccc2c(=O)n1C | -6% | u | -2% | 0% | 0% | -3%
COc1cc(/C=C2/SC(=S)N(CC(=O)O)C2=O)ccc1OC(=O)c1ccco1 | 0% | x | x | 7.6µM* | -4% | -5%
COc1ccc(N2CCN(C(=O)COC(=O)COc3cc(C)cc(C)c3)CC2)cc1 | -13% | x | x | 3% | 1% | 0%
COC(=O)c1cc(NC(=O)CN(C)C2CCS(=O)(=O)C2)cc(C(=O)OC)c1 (stereo unspecified) | x | x | x | x | 5% | x
CCN(Cc1ccccc1)c1ccc(N=Nc2nn(C)c(C)c2[N+](=O)[O-])cc1 | 25% | u | -8% | 15µM* | 11% | 20%
O=C(Nc1ccccc1OCc1cc(=O)n2ccccc2n1)c1ccccc1F | x | x | x | -1% | x | x
Fc1cccc(Cl)c1/C=C/c1cnc2ccccc2n1 | 4µM* | x | x | 0.13µM* | 0.52µM* | u
O=C(OCc1csc(-c2ccccc2)n1)c1ccccc1O | 4µM* | 20% | -12% | 6µM* | u | 27%
COc1ccc(NC(=O)Nc2cnccn2)cc1OC | 2% | x | x | 4% | 1% | -4%
COc1cc(C/C=C\c2ccccc2)c(OC)cc1O | x | -2% | 1% | x | x | x
CCn1cc(/C=C(\NC(=O)c2ccccc2Cl)C(=O)NCCN2CCOCC2)c2ccccc21 | -1% | x | x | 17µM* | -3% | 1%
CCOc1ccc2nc(NC(=O)COC)sc2c1 | 1.3µM* | 11µM* | -4% | 5.4µM* | 2µM* | 2µM*
O=C(COC(=O)c1ccc(O)cc1O)NC1CC1 | 10% | x | x | 1% | -2% | 4%
CC(C)c1cccc(C(C)C)c1NC(=O)CN(C)C1CCS(=O)(=O)C1 (stereo unspecified) | -4% | x | x | 3% | 2% | -1%
CN(C)c1ccc(/C=N/NC(=O)CNC(=O)/C=C/c2ccccc2)cc1 | u | x | x | 2.4µM* | u | u
COC(=O)C1CCN(C(=O)CSc2nnc(-c3ccccc3)o2)CC1 | -1% | x | x | 0% | 16% | -3%
Cc1ccc(C)c(NC(=O)CCc2nc(-c3ccc(C(C)(C)C)cc3)no2)c1 | x | -9% | x | 2.1µM* | x | x
O=c1c2c3c(sc2n(Cc2cc(=O)n4ccccc4n2)c(=O)n1-c1ccc(Cl)cc1)CCC3 | x | -9% | x | -1% | x | x
Cc1ccc(NC(=O)CCNC(=O)c2ccccc2Cl)nc1 | 0% | x | x | -1% | 10% | -1%

Source: PubChem BioAssay
